Experimental data: paper PMC5540273 (PLoS ONE, 2017)

How the values were obtained:
Conditions in all cases: concentration: 1 μM, replicates: in singlicate; n = 1
MET = tested on: MET
MINK = tested on: T1, MINK
T1 construct: gene MINK1

MKK7 = tested on: MKK7
MKNK1 = tested on: MKNK1
MKNK2 = tested on: MKNK2
MLCK = tested on: T2, MLCK
T2 construct: gene MYLK3

MLK1 = tested on: T3, MLK1
T3 construct: gene MAP3K9

MLK2 = tested on: MLK2
MLK3 = tested on: MLK3
MRCKA = tested on: MRCKA
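Further: KINOMEscan kinase panel screen.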

Row | Structure (SMILES) | %Inh (MET) [%] | %Inh (MINK) [%] | %Inh (MKK7) [%] | %Inh (MKNK1) [%] | %Inh (MKNK2) [%] | %Inh (MLCK) [%] | %Inh (MLK1) [%] | %Inh (MLK2) [%] | %Inh (MLK3) [%] | %Inh (MRCKA) [%]
1 | Cc1nc(N(C)[C@H]2CN(C(=O)CC#N)CC[C@H]2C)c2cc[nH]c2n1 | 0 | 0 | 0 | 0 | 0 | 0 | 0 | 11 | 0 | 0
2 | COc1cccc(-n2cnc3c(N)ncnc32)c1 [SKF-97416] | 0 | 22 | 30 | 0 | 31 | 5 | 2 | 0 | 0 | 13
3 | Cc1ccc(Oc2ccc(Nc3ncnc4cc[nH]c34)cc2C)cn1 | 4 | 10 | 0 | 34 | 41 | 0 | 5 | 19 | 1 | 0
4 | CCCC(=O)Nc1n[nH]c2ncc(-c3cccc4ccccc34)cc12 [SB-642057] | 0 | 21 | 0 | 10 | 7 | 0 | 0 | 0 | 0 | 9
5 | COC(=O)c1c(-c2ccccc2)c2cc(Br)ccc2c(=O)n1Cc1ccc(NC(=O)CCC(=O)O)cc1 | 18 | 0 | 0 | 0 | 0 | 0 | 0 | 0 | 0 | 0
6 | CN1C(=O)C(Nc2cc(Cl)c(O)c(Cl)c2)=C(c2ccc(Cl)cc2)C1=O [SB-404321] | 0 | 0 | 0 | 38 | 19 | 0 | 0 | 0 | 0 | 5
7 | OCCCNc1nccc(-c2c(-c3cccc(C(F)(F)F)c3)nn3cc(C(F)(F)F)ccc23)n1 [GW630813] | 0 | 0 | 15 | 0 | 0 | 0 | 0 | 0 | 0 | 0
8 | COc1ccc(-c2cc3c(C)nc(N)nc3n([C@H]3CC[C@H](OCCO)CC3)c2=O)cn1 | 0 | 1 | 0 | 0 | 0 | 17 | 0 | 0 | 3 | 0
9 | CCn1c(-c2nonc2N)nc2ccccc21 [SB-693162/GW549034] | 14 | 36 | 0 | 0 | 59 | 2 | 0 | 10 | 0 | 0
10 | COc1ccc(-c2coc3ccc(-c4nnc(SCc5cccc(C#N)c5)o4)cc23)cc1 | 0 | 9 | 17 | 20 | 2 | 2 | 0 | 18 | 11 | 0
11 | O=C(NCc1cccs1)c1cc(C(=O)c2c(Cl)cccc2Cl)c[nH]1 [GW823670] | 5 | 0 | 0 | 0 | 0 | 0 | 10 | 13 | 0 | 0
12 | Nc1n[nH]c2nnc(-c3ccccc3)c(-c3ccccc3)c12 [GW554060] | 0 | 0 | 7 | 11 | 49 | 0 | 0 | 0 | 8 | 4
13 | COc1ccc(-n2cnc3c(N)ncnc32)cc1 [SKF-97236] | 0 | 9 | 15 | 9 | 33 | 11 | 0 | 37 | 20 | 0
14 | Cc1ccc(-c2ccc3c(ccc4sc5c(c43)NC[C@@H](C)N=C5N(C)C)n2)cn1 | 0 | 0 | 0 | 0 | 0 | 0 | 0 | 0 | 0 | 0
15 | CCC(=O)c1c(-c2ccccc2)c2cc(Cl)ccc2c(=O)n1Cc1cc(C(=O)NC2CC2)n(C)n1 | 0 | 0 | 25 | 0 | 11 | 5 | 0 | 15 | 0 | 8
16 | Nc1nccc2scc(-c3ccc4c(c3)CCN4C(=O)Cc3ccccc3)c12 [GSK2576924] | 0 | 7 | 9 | 3 | 2 | 3 | 0 | 0 | 5 | 11
17 | COc1ccc(-c2cc3c(C)nc(N)nc3n([C@H]3CC[C@H](O)CC3)c2=O)cn1 | 0 | 0 | 0 | 0 | 0 | 0 | 0 | 0 | 0 | 0
18 | O=c1cc(N2CCOCC2)nc2n(Cc3ccc(F)c(Cl)c3)ccn12 [GSK2297099] | 0 | 0 | 0 | 5 | 1 | 7 | 0 | 0 | 0 | 0

Row | Structure (SMILES) | %Inh (MET) [%] | %Inh (MINK) [%] | %Inh (MKK7) [%] | %Inh (MKNK1) [%] | %Inh (MKNK2) [%] | %Inh (MLCK) [%] | %Inh (MLK1) [%] | %Inh (MLK2) [%] | %Inh (MLK3) [%] | %Inh (MRCKA) [%]
19 | CN1C(=O)C(Nc2ccccc2)=C(c2ccccc2)C1=O [SB-300079] | 0 | 17 | 20 | 0 | 0 | 9 | 0 | 34 | 0 | 6
20 | Cc1cccc(-c2cc(-c3c[nH]nc3-c3ccccn3)ccn2)c1 [GW679395] | 0 | 38 | 3 | 0 | 2 | 0 | 0 | 0 | 0 | 9
21 | COc1cc2ncn(-c3cc(OCCCc4ccccc4)c(C(N)=O)s3)c2cc1OC [GSK205189] | 5 | 3 | 0 | 3 | 0 | 0 | 3 | 19 | 8 | 0
22 | COc1cc(Nc2ccnc3ccc(C(F)(F)F)cc23)cc(OC)c1OC [GW577382] | 0 | 17 | 0 | 29 | 9 | 0 | 3 | 31 | 23 | 22
23 | O=C(Nc1n[nH]c2nc(-c3ccccc3)c(Br)cc12)C1CC1 [SB-708998] | 0 | 6 | 0 | 7 | 1 | 21 | 0 | 18 | 22 | 0
24 | C[C@@H]1CC[C@H](C(=O)NC2CCCCC2)CN1c1cc(-c2ccc3c(N)n[nH]c3c2)nc(N)n1 [GSK2291363] | 0 | 12 | 0 | 12 | 18 | 0 | 4 | 0 | 32 | 15
25 | Cl.c1ccc(Cn2cnc3cc(Nc4ncnc5ccccc45)ccc32)cc1 [GW272142] | 33 | 0 | 17 | 0 | 6 | 0 | 0 | 0 | 11 | 16
26 | COc1cccc(C2=C(N(C)c3ccccc3)C(=O)NC2=O)c1 [SB-334865] | 0 | 11 | 0 | 3 | 0 | 0 | 0 | 0 | 12 | 0
27 | Nc1ncnc2c1ncn2-c1cccc(F)c1 [SKF-97560] | 18 | 9 | 29 | 0 | 32 | 18 | 5 | 30 | 10 | 0
28 | COC(=O)c1c(-c2ccccc2)c2cc(C)ccc2c(=O)n1Cc1ccccc1 | 0 | 0 | 0 | 0 | 0 | 0 | 0 | 0 | 0 | 0
29 | COc1cc(Nc2nccc(N3CCC(NC(=O)C4COc5ccccc5O4)C3)n2)cc(OC)c1OC (centres unmarked) [GSK1379761] | 19 | 0 | 0 | 0 | 31 | 12 | 63 | 4 | 44 | 0
30 | Cl.NS(=O)(=O)c1cccc(Nc2cc(-c3ccc(F)cc3)n[nH]2)c1 [GW824645] | 0 | 57 | 19 | 8 | 0 | 29 | 0 | 4 | 0 | 0
31 | Cn1c(=O)c(F)c(Nc2ccc(I)cc2F)c2c(=O)n(OC[C@H](O)CO)cnc21 | 12 | 0 | 0 | 4 | 0 | 0 | 19 | 25 | 9 | 20
32 | FC(F)(F)c1ccc(-c2ncn(CCCN3CCOCC3)c2-c2ccncc2)cc1 [SB-217780] | 4 | 0 | 0 | 16 | 58 | 0 | 0 | 2 | 5 | 0
33 | COc1cc2nccc(Nc3cccc(Oc4ccccc4)c3)c2cc1OC.Cl [GW284543] | 0 | 0 | 0 | 0 | 0 | 4 | 0 | 0 | 11 | 4
34 | CCS(=O)c1ccc(-c2coc3ccc(-c4nnc(C)o4)cc23)cc1 (centres unmarked) | 0 | 15 | 23 | 17 | 1 | 0 | 0 | 7 | 15 | 0
35 | Cc1cccc(-c2nc(Nc3ccc4c(cnn4C)c3)c3ccccc3n2)n1 [GW876731] | 3 | 16 | 10 | 100 | 9 | 28 | 12 | 16 | 0 | 17
